# 3T3 cytotox: cytotoxic compounds in NIH 3T3 cells; NIH 3T3 viability, CellTiter-Glo ATP luminescence, 48-72 h; Potency, µM (top dose mostly 96.7 µM), inactives show top-dose activity change, negative = cytotoxicity, usual class: inhibitors; 94,000 tested, 4.3% active; further: nearly all actives have a fitted effect of over 55% in size
#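 Luminescent ATP readout (CellTiter-Glo, 10 min RT) after 48 or 72 hr compound exposure of NIH 3T3 cells seeded at 400 cells/well in 1536-well format; quantitative HTS.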
# FLuc inh: blocks purified firefly luciferase enzyme activity | P08659 | purified P. pyralis luciferase, luminescence, biochemical | Potency, µM (doses to about 115 µM), actives largely listed as inhibitors | 76,000 tested, 2.5% active | AID 1347043; further: nearly all actives have a fitted effect of over 65% in size
# Target sequence (P08659 whole entry, looked up): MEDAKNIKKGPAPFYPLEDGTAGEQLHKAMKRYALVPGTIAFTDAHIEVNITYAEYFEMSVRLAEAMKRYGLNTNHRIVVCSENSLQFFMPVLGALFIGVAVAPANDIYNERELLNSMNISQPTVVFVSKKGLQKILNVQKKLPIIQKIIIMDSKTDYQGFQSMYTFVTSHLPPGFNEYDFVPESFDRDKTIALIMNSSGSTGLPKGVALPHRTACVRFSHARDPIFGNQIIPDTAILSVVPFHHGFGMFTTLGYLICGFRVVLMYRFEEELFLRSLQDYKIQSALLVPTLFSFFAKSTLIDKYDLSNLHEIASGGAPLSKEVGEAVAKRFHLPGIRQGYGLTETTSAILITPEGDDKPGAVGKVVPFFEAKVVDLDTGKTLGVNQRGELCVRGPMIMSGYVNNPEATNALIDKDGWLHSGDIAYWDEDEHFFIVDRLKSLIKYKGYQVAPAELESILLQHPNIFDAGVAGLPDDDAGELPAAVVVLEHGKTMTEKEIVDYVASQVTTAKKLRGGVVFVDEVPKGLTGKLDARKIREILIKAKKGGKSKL
#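 Biochemical qHTS: compound (6-point titration) added to 10uM D-luciferin plus 10uM ATP in Tris acetate pH 7.5 buffer with Mg, Tween-20 and BSA, then purified enzyme at 10nM; light output imaged.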
# HEK cytotox: cytotoxic compounds in HEK 293 cells. HEK 293 viability, ATP luminescence (CellTiter-Glo), 48-72 h. 94,000 tested, 6.6% active. AID 1345083. Potency, µM (doses to about 115 µM), for inactives: top-dose activity change, negative = cytotoxicity, most hits filed as inhibitors; further: nearly all actives have a fitted effect of over 60% in size
#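 qHTS cytotoxicity; HEK 293, 250 cells/well; compound pinned; 48 or 72 hr, 37 degree Celsius, 5% CO2, 95% humidity; CellTiter-Glo, 10 min RT; luminescence (ATP).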
# NPR1 antag: human Npr1 receptor antagonism. HEK293 hNpr1 GloSensor cGMP, ANP-stimulated luminescence. Potency, µM (top dose mostly 46.3 µM), inactives show top-dose activity change, negative = inhibition, hits mostly inhibitors. 76,000 tested, 1.6% active; calls by dose curve; further: nearly all actives have a fitted effect of over 60% in size
#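 Compound pre-incubated 30 min at room temperature on GloSensor-loaded HEK293 cells stably carrying hNpr1 and the pGS-40F cGMP biosensor. Stimulation uses hNppA at 0.1 nM final; luminescence is taken at baseline and 20 min post-agonist.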
# The depositor's hits bear a star; i = inactive; ? = inconclusive; . = no result given; [ ] = another dose, or the depositor's remark. Sampled rows, rich in hits. Any-hit rate of the full collection: about 11%. Unless noted, the call rests on the fitted dose curve; in most records, active means well fitted curve in the direction sought with a large enough effect; inconclusive means small, poorly fitted or top-dose-only effect, or another doubt; inactive means no such curve, though single readings can be large; an effect the other way counts as inactive or inconclusive. On the % scale 0 is the no-effect control and ±100 the full control effect; potency means the concentration at half of the fitted maximal effect.
SMILES,3T3 cytotox,FLuc inh,HEK cytotox,NPR1 antag
CN(c1ccccc1)C1CNC1,i,.,5%[287 µM],.
Cn1ccc(Nc2nccc3c(=O)cc(-c4cccnc4)oc23)n1,40µM*,i,-6%[172 µM],-2%[70.6 µM]
CC(=O)N1CCc2cc(S(=O)(=O)CCC(=O)N3CCCC(Cc4nncn4CC4CC4)C3)ccc21 (configuration not stated),-4%,i,-23%,2%
CN(Cc1cccnc1)c1nc2c(c(=O)[nH]1)CCN(Cc1ccccc1C(F)(F)F)CC2,?,i,20µM*,?
COc1ccccc1Cn1c(=O)c(C(=O)NC(C)C)nc2cccnc21,-22%,.,?,.
O=C(Nc1cc(-c2ccccn2)nn1-c1ccccc1)c1ccc(F)cc1,-19%,.,2%,.
CCC(CC)NC(=O)[C@H]1CCC[C@H]1NC(=O)c1ccc(OC)cc1,-20%,i,2%,-7%
Cc1cccc(O[C@H]2COCCN(c3nc4ccccc4s3)C2)n1,?,50µM*,100µM*,-16%[70.6 µM]
Cc1ccc(-c2cc(C(=O)NCc3ccc(C(F)(F)F)cc3)c3cnn(C)c3n2)c(C)c1,?,.,35µM*,.
COc1ccccc1OCc1nc2c(n1Cc1ccccc1)C(=O)N(Cc1cccc(Cl)c1)CCN2,32µM*,i,?,4%
NCc1cccc(-c2ccc(O)cc2)c1,-21%[138 µM],.,-16%[172 µM],.
CC(=O)N1CCN(c2nc(-c3c(C)noc3C)cc3c2cc(-c2ccccc2)n3C)CC1,?,i,?,-8%[70.6 µM]
COC(=O)[C@@H]1Cc2c([nH]c3ccccc23)[C@H]2C[C@@H](NCCO)C[C@@H](c3cccc(OC)c3)N21,28µM*,i,28µM*,1%
O=C(CCc1ccccc1)N1CCCC(n2cc(-c3nc(-c4ccccc4)no3)nn2)C1 (configuration not stated),?,?,45µM*,?
CN1CCN(C(=O)c2ccc3nc(-c4ccncc4)oc3c2)CC1,-18%[138 µM],.,?,.
Fc1ccc2c(c1)nc1n2[C@@H](CNC2CCCCC2)COC1,28µM*,i,?,-18%[70.6 µM]
COc1cccc(CN2CCc3c(cc(C(=O)Nc4ccc(C)cc4C)n3C)C2)c1,?,16µM*,?,-2%
COc1ccc(NC(=O)Cn2c(-c3ccc(F)cc3)nc(C)c(CCO)c2=O)cc1Cl,?,i,35µM*,-22%
Cc1cccc(CNC(=O)Cc2ccc(N(Cc3ccccc3)C(=O)c3ccco3)cc2)c1,45µM*,i,?,-3%
N#Cc1cccc(-c2ccnc(N[C@H]3CO[C@H]4[C@@H]3OC[C@H]4OC(=O)Nc3cccc4ccccc34)n2)c1,?,i,22µM*,-29%
COC(=O)[C@H](Cc1ccc(OC)cc1)NC(=O)[C@H]1CN(S(=O)(=O)c2ccccc2)CCN1C(=O)c1cccs1,?,i,79µM*,3%
NCC(=O)N1CCCC(N2CCN(c3cccc(C(F)(F)F)c3)CC2)C1 (configuration not stated),?,i,-8%,-3%
CCc1noc(-c2cccn3c(CNC(=O)c4c(F)cccc4Cl)nnc23)n1,-1%,i,-5%,6%
CC1(COc2ccc3[nH]ccc3c2)COc2ccc(C(=O)NCc3ccco3)cc2N1 (configuration not stated),?,i,100µM*,-15%[70.6 µM]
COc1ccc(-c2cc(N3CCCC(NC(=O)c4ccc(C)nc4)C3)n[nH]2)cc1 (configuration not stated),?,35µM*,-63%,-24%
SMILES,3T3 cytotox,FLuc inh,HEK cytotox,NPR1 antag
O=c1cc(N2CCOCC2)oc2c(Nc3ccccc3)nccc12,40µM*,i,-14%[172 µM],2%[70.6 µM]
CCOC(=O)[C@@H]1[C@@H](OC(N)=O)C(=O)N(C(C)C)C12CCN(S(=O)(=O)c1cccs1)CC2,?,.,i,.
O=C(Nc1ccc(F)cc1F)c1cc(-c2ccc[nH]2)n[nH]1,-24%,14µM*,?,2%
COc1ccc2c(c1)CN(CC1CC1)C(=O)CCN2C[C@@H](O)COCc1ccccc1,?,.,-24%,.
CN1C(=O)CC(C(=O)O)C12CCN(Cc1cccc(C(=O)O)n1)CC2 (configuration not stated),-6%,i,-6%,7%
O=C(NC1CCCN(c2cc(-c3ccc(F)cc3)[nH]n2)C1)c1ccccc1Br (configuration not stated),?,i,?,-18%
Cn1nccc1C(=O)N1CCC2(CC1)CC(N(Cc1ccccc1)C1CC1)CCO2 (configuration not stated),-6%,i,?,-17%
COc1cccc(NC(=O)c2cnc3c(c2)N(C(=O)Cc2ccccc2OC)CCC3)c1,-23%[138 µM],?,100µM*,-2%[70.6 µM]
O=C(C1CCCN1C(=O)Nc1ccccc1)N1CCC(N2CCOCC2=O)CC1 (configuration not stated),-15%,.,-17%,.
O=C([C@@H]1C[C@H](Oc2cccnc2)CN1C(=O)C1CCCCC1)N1CCCC1,i,.,i,.
CC1=C[C@@H](CNC(=O)NC2CCCCC2)[C@H](C(C)C)C[C@H]1Cc1nc2c(C)cccc2[nH]1,-14%,i,-10%,3%
COc1cc(Cl)cc(CN2CCC3(CCCNC3)C2)c1OC (configuration not stated),?,i,?,-16%
CNC(=O)c1cc(C2CC2)nc2onc(C3CCN(C(=O)c4ccc(C)cc4)CC3)c12,-20%,.,4%,.
COc1ccc(OC)c(-c2cnc3[nH]cc(CC(=O)NCc4cccnc4)c3c2)c1,?,i,?,?
O=S(=O)(c1cccs1)N1CCC(n2cnnc2-c2ccccc2)CC1,-6%,i,5%,-1%
CCc1[nH]c2c(CNC(=O)c3c(C)cc(C)n(C)c3=O)cc(F)cc2c1C,-7%,i,-1%,-1%
CC(=O)c1ccc(NC(=O)Cn2ccn3nc4c(c3c2=O)CCCC4)cc1,-2%,i,-1%,-3%
O=C(NCCCc1ccccc1)c1n[nH]c2c1CN(C(=O)c1ccccc1F)CC2,35µM*,i,?,-17%
Cc1ccc(NC(=O)Cn2ccn3nc4c(c3c2=O)CCCCC4)cc1C,-25%,i,40µM*,?
O=C(O)C1(O)CCN(c2ncc(F)c(N3CCOCC3)n2)CC1,-5%,i,-15%,-2%
COc1ccc(-c2cnc3[nH]cc(CC(=O)Nc4ccncc4)c3c2)cc1,32µM*,i,?,?
CCCCc1cc(C[C@@H]2C[C@H](NC(=O)c3cccc(F)c3)C2(C)C)no1,63µM*,i,63µM*,?
CC(=O)N1CC2(CCN(C(=O)c3ccc(Cl)cc3)CC2)Cc2ccccc21,10µM*,.,?,.
CN(Cc1ccc2nccnc2c1)C(=O)c1cc(COc2ccc(F)cc2F)on1,?,?,?,-19%
CC(=O)N1CCN(c2nc(-c3c(C)noc3C)cc3cc(CN(C)C)oc23)CC1,?,i,-19%[172 µM],6%[70.6 µM]
O=C(c1cc(C2CC2)nc2c1c(C1CCCN1)nn2-c1ccccc1)N1CCC(F)CC1 (configuration not stated),32µM*,.,?,.
